Test results published in PubChem BioAssay AID1211 (NMMLSC, 2008).
The source made the active and inactive calls. The rule behind the calls is not given here.

Biological target: Estrogen receptor (Homo sapiens) (UniProt P03372)
Experiment: ERalpha ligand binders by competition, primary screen, cell-based, Cos7 ERalpha-GFP, flow cytometry (AID 1211);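 note: 0% = DMSO vehicle wells and 100% = no E2-Alexa633 signal left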
Settings: fluorescent ligand competition, stronger effect = higher value

Estrogen receptor (Homo sapiens), sequence (P03372 whole entry, looked up): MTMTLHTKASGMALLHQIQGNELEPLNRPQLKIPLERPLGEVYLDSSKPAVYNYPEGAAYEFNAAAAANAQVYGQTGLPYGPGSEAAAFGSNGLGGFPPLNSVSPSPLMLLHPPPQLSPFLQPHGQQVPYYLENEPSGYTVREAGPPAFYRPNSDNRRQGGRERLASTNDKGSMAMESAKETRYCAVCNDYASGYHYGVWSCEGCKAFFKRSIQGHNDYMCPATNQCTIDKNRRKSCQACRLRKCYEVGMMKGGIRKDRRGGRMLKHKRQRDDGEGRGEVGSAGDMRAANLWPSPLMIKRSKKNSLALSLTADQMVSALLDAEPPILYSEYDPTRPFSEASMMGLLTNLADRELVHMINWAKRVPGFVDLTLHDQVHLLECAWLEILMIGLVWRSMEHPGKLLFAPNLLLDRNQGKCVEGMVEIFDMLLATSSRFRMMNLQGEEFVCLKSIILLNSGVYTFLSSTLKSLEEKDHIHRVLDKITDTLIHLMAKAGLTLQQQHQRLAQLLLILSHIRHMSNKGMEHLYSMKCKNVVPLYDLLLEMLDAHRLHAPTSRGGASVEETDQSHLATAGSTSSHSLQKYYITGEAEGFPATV

SMILES	inhibition of ligand binding (at 10 µM)	inhibition of ligand binding (binding inhibition, at 0.1 µM)
CCOC(=O)C1CCCN(C(=O)c2cc3ncc(Br)cn3n2)C1 (configuration not stated)	3% (inactive)	41%
CN(C(=S)Nc1cccnc1)c1ccc(O)cc1	39% (inactive)	41%
O=C(O)c1cc(-c2ccco2)nc2ccccc12	57% (inactive)	21%
CCCCCCNC(=O)c1cc(-c2ccco2)nc2ccccc12	40% (inactive)	44%
O=c1cc(-c2ccco2)oc2c1ccc1ccccc12	48% (inactive)	4%
O=S(=O)(Nc1ncnc2sc3c(c12)CCC3)c1ccc2ccccc2c1	28% (inactive)	37%
CCOc1cc(C2CC(=O)c3c(ccc4ccccc34)N2)ccc1O (configuration not stated)	32% (inactive)	23%
Cc1ccc(-n2nnnc2SCC(=O)Nc2cccc(NC(=O)c3ccco3)c2)cc1C	46% (inactive)	7%
Cn1c(SCc2cc(=O)n3cc(Br)ccc3n2)nnc1C1COc2ccccc2O1 (configuration not stated)	19% (inactive)	27%
CCCCNS(=O)(=O)c1ccc(NC(=O)C(Sc2ccccc2)c2ccccc2)cc1 (configuration not stated)	25% (inactive)	21%
CCOc1cccc2cc(-c3cn4cc(C)ccc4n3)c(=O)oc12	52% (inactive)	29%
CC12CCC(=O)N1C(C(=O)OCC(=O)Nc1sccc1C#N)CS2 (configuration not stated)	47% (active)	89%
O=C(O)c1cc(-c2ccco2)nc2ccc(Br)cc12	21% (inactive)	39%
COc1ccc(C2Nc3ccccc3C(=O)N2c2ccc(C)cc2)cc1Cn1cc([N+](=O)[O-])cn1 (configuration not stated)	26% (inactive)	7%
O=C1c2ccccc2C(=O)N1/N=C/c1ccc(O)c(O)c1	32% (inactive)	23%
O=C(Cc1coc2cc3c(cc12)CCC3)OCc1cc(=O)n2c(n1)sc1ccccc12	31% (inactive)	9%
N#CC(C(=O)Nc1ccc(Cl)cc1)=C1Nc2ccccc2N1	48% (inactive)	21%
O=C(CCCn1c(=S)[nH]c2cc3c(cc2c1=O)OCO3)N1CCN(c2ccc(Cl)cc2)CC1	30% (inactive)	27%
C/C=C(/C(=C/C)c1ccc(O)cc1)c1ccc(O)cc1	76% (active)	87%
Cn1nnnc1SCC(=O)Nc1nc(-c2ccccc2)c(-c2ccccc2)o1	45% (inactive)	7%
CCn1c(SCC(=O)c2ccc(O)c(O)c2)nnc1-c1ccccc1OC	54% (inactive)	16%
